# Reference: PubChem BioAssay AID1159580 (chemical genetic matrix, 2015)
# Values joined by “and” are separate entries in the source; they are usually repeats but may differ in a detail not shown here. Equal values may be shown once. Screen size: about 5,500 compounds; about 2,000 (36%) were called active. Another 18% or so got no clear call; they are omitted. This is one part of the list. Unmarked numbers belong to inactive results. No stated cut-off is given here; in the data, active means normalized growth mostly below about 0.91 (no sharp cut-off); inconclusive means no clear call, values can overlap the other calls; inactive means mostly above about 0.92.
# Test: chemical genetic growth profiling, strain panel (AID 1159580);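 further: tested at 20 µM; growth read once vehicle control cultures reached saturation at 30 °C; 1 = growth at the plate median or of vehicle wells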
# Conditions: S. cerevisiae deletion strains, growth OD
smiles,measurement,setting,value
Nc1c2ccccc2nc2ccccc12,normalized growth,"locus YAL013W, strain DEP1, stronger effect = lower value",0.734 (active)
same,normalized growth,"locus YAL021C, strain ccr4, stronger effect = lower value",0.568 (active)
same,normalized growth,"locus YAL026C, strain drs2, stronger effect = lower value",0.675 (active)
same,normalized growth,"locus YAL030W, strain snc1, stronger effect = lower value",0.566 (active)
same,normalized growth,"locus YBL061C, strain skt5, stronger effect = lower value",0.754 (active)
same,normalized growth,"locus YBR009C, strain hhf1, stronger effect = lower value",0.378 (active)
same,normalized growth,"locus YBR021W, strain FUR4, stronger effect = lower value",1.02
same,normalized growth,"locus YBR023C, strain chs3, stronger effect = lower value",0.759 (active)
same,normalized growth,"locus YBR171W, strain sec66, stronger effect = lower value",1.09
same,normalized growth,"locus YBR229C, strain ROT2, stronger effect = lower value",1.01
same,normalized growth,"locus YBR231C, strain swc5, stronger effect = lower value",0.61 (active)
same,normalized growth,"locus YBR279W, strain paf1, stronger effect = lower value",0.55 (active)
same,normalized growth,"locus YCL011C, strain gbp2, stronger effect = lower value",0.526 (active)
same,normalized growth,"locus YCL016C, strain dcc1, stronger effect = lower value",0.453 (active)
same,normalized growth,"locus YCL029C, strain bik1, stronger effect = lower value",0.412 (active)
same,normalized growth,"locus YCL061C, strain MRC1, stronger effect = lower value",0.801 (active)
same,normalized growth,"locus YCL069W, strain vba3, stronger effect = lower value",0.732 (active)
same,normalized growth,"locus YCR088W, strain abp1, stronger effect = lower value",0.737 (active)
same,normalized growth,"locus YDL005C, strain med2, stronger effect = lower value",0.781 (active)
same,normalized growth,"locus YDL035C, strain GPR1, stronger effect = lower value",0.478 (active)
same,normalized growth,"locus YDL040C, strain nat1, stronger effect = lower value",0.838 (active)
same,normalized growth,"locus YDL074C, strain BRE1, stronger effect = lower value",0.484 (active)
same,normalized growth,"locus YDL101C, strain DUN1, stronger effect = lower value",0.782 (active)
same,normalized growth,"locus YDL134C, strain PPH21, stronger effect = lower value",0.729 (active)
same,normalized growth,"locus YDL185W, strain tfp1, stronger effect = lower value",1
same,normalized growth,"locus YDL192W, strain arf1, stronger effect = lower value",0.622 (active)
same,normalized growth,"locus YDR001C, strain nth1, stronger effect = lower value",0.89 (active)
same,normalized growth,"locus YDR069C, strain doa4, stronger effect = lower value",0.5 (active)
same,normalized growth,"locus YDR101C, strain arx1, stronger effect = lower value",0.483 (active)
same,normalized growth,"locus YDR137W, strain rgp1, stronger effect = lower value",0.983
same,normalized growth,"locus YDR150W, strain NUM1, stronger effect = lower value",0.838 (active)
same,normalized growth,"locus YDR159W, strain sac3, stronger effect = lower value",0.875
same,normalized growth,"locus YDR162C, strain NBP2, stronger effect = lower value",0.698 (active)
same,normalized growth,"locus YDR195W, strain ref2",1.23 [resistant] (active)
same,normalized growth,"locus YDR297W, strain sur2, stronger effect = lower value",0.662 (active)
same,normalized growth,"locus YDR318W, strain mcm21, stronger effect = lower value",0.565 (active)
same,normalized growth,"locus YDR334W, strain swr1, stronger effect = lower value",0.93
same,normalized growth,"locus YDR335W, strain msn5, stronger effect = lower value",0.782 (active)
same,normalized growth,"locus YDR388W, stronger effect = lower value",0.481 (active)
same,normalized growth,"locus YDR392W, strain spt3, stronger effect = lower value",0.825
same,normalized growth,"locus YDR502C, strain sam2, stronger effect = lower value",0.513 (active)
same,normalized growth,"locus YEL003W, strain gim4, stronger effect = lower value",0.679 (active)
same,normalized growth,"locus YEL037C, strain rad23, stronger effect = lower value",0.57 (active)
same,normalized growth,"locus YEL061C, strain CIN8 (second series), stronger effect = lower value",0.885 (active)
same,normalized growth,"locus YEL061C, strain CIN8, stronger effect = lower value",0.793 (active)
same,normalized growth,"locus YER015W, strain faa2, stronger effect = lower value",0.693 (active)
same,normalized growth,"locus YER016W, strain bim1, stronger effect = lower value",0.69 (active)
same,normalized growth,"locus YER110C, stronger effect = lower value",0.977
same,normalized growth,"locus YER111C, strain swi4, stronger effect = lower value",0.886 (active)
same,normalized growth,"locus YER155C, strain BEM2 (second series), stronger effect = lower value",0.913
same,normalized growth,"locus YER155C, strain BEM2, stronger effect = lower value",1.01
same,normalized growth,"locus YER167W, strain BCK2, stronger effect = lower value",0.614 (active)
same,normalized growth,"locus YFR010W, strain ubp6, stronger effect = lower value",0.615 (active)
same,normalized growth,"locus YGL078C, strain dbp3, stronger effect = lower value",0.681 (active)
same,normalized growth,"locus YGL086W, strain mad1, stronger effect = lower value",0.595 (active)
same,normalized growth,"locus YGL167C, strain pmr1, stronger effect = lower value",1.01
same,normalized growth,"locus YGL173C, strain kem1, stronger effect = lower value",0.567 (active)
same,normalized growth,"locus YGL227W, strain vid30, stronger effect = lower value",0.885 (active)
same,normalized growth,"locus YGL240W, strain doc1, stronger effect = lower value",0.914
same,normalized growth,"locus YGL248W, strain PDE1, stronger effect = lower value",0.671 (active)
same,normalized growth,"locus YGL253W, strain hxk2, stronger effect = lower value",0.535 (active)
same,normalized growth,"locus YGR078C, strain PAC10, stronger effect = lower value",0.735 (active)
same,normalized growth,"locus YGR135W, strain pre9, stronger effect = lower value",0.709 (active)
same,normalized growth,"locus YGR229C, strain SMI1, stronger effect = lower value",0.694 (active)
same,normalized growth,"locus YGR252W, strain gcn5, stronger effect = lower value",0.544 (active)
same,normalized growth,"locus YHR013C, strain ard1, stronger effect = lower value",0.557 (active)
same,normalized growth,"locus YHR027C, strain rpn1, stronger effect = lower value",0.73 (active)
same,normalized growth,"locus YHR030C, strain SLT2, stronger effect = lower value",0.796 (active) and 0.77 (active)
same,normalized growth,"locus YHR079C, strain IRE1 (second series), stronger effect = lower value",0.535 (active)
same,normalized growth,"locus YHR079C, strain IRE1, stronger effect = lower value",0.763 (active)
same,normalized growth,"locus YHR094C, strain hxt1, stronger effect = lower value",0.801 (active)
same,normalized growth,"locus YHR129C, strain ARP1, stronger effect = lower value",0.808 (active)
same,normalized growth,"locus YHR142W, strain chs7, stronger effect = lower value",0.706 (active)
same,normalized growth,"locus YHR200W, strain rpn10, stronger effect = lower value",0.674 (active)
same,normalized growth,"locus YIL066C, strain RNR3, stronger effect = lower value",0.737 (active)
same,normalized growth,"locus YIL073C, strain SPO22, stronger effect = lower value",0.681
same,normalized growth,"locus YIL125W, strain kgd1, stronger effect = lower value",0.803 (active)
same,normalized growth,"locus YIR030C, strain dcg1, stronger effect = lower value",0.59 (active)
same,normalized growth,"locus YJL092W, strain hpr5, stronger effect = lower value",0.659 (active)
same,normalized growth,"locus YJL095W, strain BCK1 (second series), stronger effect = lower value",0.684 (active)
same,normalized growth,"locus YJL095W, strain BCK1, stronger effect = lower value",0.563 (active) and 0.76 (active)
same,normalized growth,"locus YJL115W, strain asf1, stronger effect = lower value",0.861 (active)
same,normalized growth,"locus YJL129C, strain trk1, stronger effect = lower value",1.05
same,normalized growth,"locus YJL134W, strain LCB3, stronger effect = lower value",1.01
same,normalized growth,"locus YJL154C, strain vps35, stronger effect = lower value",0.993
same,normalized growth,"locus YJL164C, strain tpk1, stronger effect = lower value",0.462 (active)
same,normalized growth,"locus YJL166W, strain qcr8, stronger effect = lower value",0.549 (active)
same,normalized growth,"locus YJL168C, strain set2, stronger effect = lower value",0.972
same,normalized growth,"locus YJL187C, strain SWE1 (second series), stronger effect = lower value",0.524 (active)
same,normalized growth,"locus YJR043C, strain POL32, stronger effect = lower value",0.717 (active)
same,normalized growth,"locus YJR066W, strain TOR1, stronger effect = lower value",0.744 (active)
